About 2,000 (36%) of roughly 5,500 compounds were called active. Inconclusive results (about 18%) are left out. No stated cut-off is given here; in the data, active means normalized growth mostly below about 0.91 (no sharp cut-off); inconclusive means no clear call, values can overlap the other calls; inactive means mostly above about 0.92. The list shows a part of the results.
Assay: chemical genetic growth profiling, strain panel (AID 1159580);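 further: tested at 20 µM; growth read once vehicle control cultures reached saturation at 30 °C; 1 = growth at the plate median or of vehicle wells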
Conditions: S. cerevisiae deletion strains, growth OD

Measured: normalized growth

CC(C)(O)[C@@H]1CC[C@](C)([C@H]2[C@@H](O)C[C@@]3(C)C4C[C@H](O[C@@H]5O[C@H](CO)[C@@H](O)[C@H](O)[C@H]5O)C5C(C)(C)[C@@H](O[C@@H]6OC[C@@H](O)[C@H](O)[C@H]6O)CC[C@@]56C[C@@]46CC[C@]23C)O1 (stereo not given in full)
inactive: locus YAL021C, strain ccr4, stronger effect = lower value 0.988 | locus YAL026C, strain drs2, stronger effect = lower value 0.986 | locus YAL030W, strain snc1, stronger effect = lower value 0.99 | locus YBL061C, strain skt5, stronger effect = lower value 0.999 | locus YBR009C, strain hhf1, stronger effect = lower value 1.01 | locus YBR023C, strain chs3, stronger effect = lower value 0.998 | locus YBR171W, strain sec66, stronger effect = lower value 0.989 | locus YBR231C, strain swc5, stronger effect = lower value 1 | locus YBR279W, strain paf1, stronger effect = lower value 0.991 | locus YCL011C, strain gbp2, stronger effect = lower value 0.995 | locus YCL016C, strain dcc1, stronger effect = lower value 1 | locus YCL061C, strain MRC1, stronger effect = lower value 1 | locus YCL069W, strain vba3, stronger effect = lower value 0.981 | locus YCR088W, strain abp1, stronger effect = lower value 0.986 | locus YDL005C, strain med2, stronger effect = lower value 0.977 | locus YDL040C, strain nat1, stronger effect = lower value 0.985 | locus YDR001C, strain nth1, stronger effect = lower value 0.991 | locus YDR069C, strain doa4, stronger effect = lower value 0.975 | locus YDR137W, strain rgp1, stronger effect = lower value 1.04 | locus YDR159W, strain sac3, stronger effect = lower value 0.966 | locus YDR195W, strain ref2 0.931 | locus YDR297W, strain sur2, stronger effect = lower value 1 | locus YDR334W, strain swr1, stronger effect = lower value 0.959 | locus YDR335W, strain msn5, stronger effect = lower value 0.986 | locus YDR392W, strain spt3, stronger effect = lower value 0.997 | locus YEL003W, strain gim4, stronger effect = lower value 0.991 | locus YEL037C, strain rad23, stronger effect = lower value 0.974 | locus YEL061C, strain CIN8 (second series), stronger effect = lower value 0.985 | locus YER015W, strain faa2, stronger effect = lower value 0.998 | locus YER016W, strain bim1, stronger effect = lower value 1 | locus YER111C, strain swi4, stronger effect = lower value 0.979 | locus YER155C, strain BEM2 (second series), stronger effect = lower value 1 | locus YFR010W, strain ubp6, stronger effect = lower value 0.989 | locus YGL167C, strain pmr1, stronger effect = lower value 0.979 | locus YGL173C, strain kem1, stronger effect = lower value 0.99 | locus YGL227W, strain vid30, stronger effect = lower value 0.999 | locus YGL240W, strain doc1, stronger effect = lower value 1 | locus YGL253W, strain hxk2, stronger effect = lower value 0.988 | locus YHR013C, strain ard1, stronger effect = lower value 0.976 | locus YHR027C, strain rpn1, stronger effect = lower value 0.998 | locus YHR030C, strain SLT2, stronger effect = lower value 0.954 | locus YHR079C, strain IRE1, stronger effect = lower value 0.96 | locus YHR142W, strain chs7, stronger effect = lower value 0.978 | locus YJL092W, strain hpr5, stronger effect = lower value 0.995 | locus YJL095W, strain BCK1 (second series), stronger effect = lower value 0.981 | locus YJL095W, strain BCK1, stronger effect = lower value 1.05 | locus YJL115W, strain asf1, stronger effect = lower value 0.978 | locus YJL129C, strain trk1, stronger effect = lower value 0.989 | locus YJL154C, strain vps35, stronger effect = lower value 0.972 | locus YJL164C, strain tpk1, stronger effect = lower value 1 | locus YJL166W, strain qcr8, stronger effect = lower value 0.987 | locus YJL187C, strain SWE1, stronger effect = lower value 0.993 | locus YJR066W, strain TOR1, stronger effect = lower value 0.92 | locus YKL160W, strain elf1, stronger effect = lower value 0.996 | locus YKR026C, strain gcn3, stronger effect = lower value 0.992 | locus YKR091W, strain srl3, stronger effect = lower value 0.993 | locus YLL001W, strain dnm1, stronger effect = lower value 1 | locus YLL026W, stronger effect = lower value 1 | locus YLL041C, strain sdh2, stronger effect = lower value 0.98 | locus YLR027C, strain aat2, stronger effect = lower value 1.02 | locus YLR113W, strain HOG1, stronger effect = lower value 1.1 | locus YLR221C, strain rsa3, stronger effect = lower value 1 | locus YLR258W, strain gsy2, stronger effect = lower value 0.979 | locus YLR262C, strain YPT6 (second series), stronger effect = lower value 0.998 | locus YLR320W, strain mms22, stronger effect = lower value 0.996 | locus YLR342W, strain FKS1, stronger effect = lower value 1 | locus YLR357W, strain rsc2, stronger effect = lower value 0.967 | locus YLR370C, strain arc18, stronger effect = lower value 0.986 | locus YLR384C, strain iki3, stronger effect = lower value 1 | locus YML120C, strain ndi1, stronger effect = lower value 0.98 | locus YMR058W, strain fet3, stronger effect = lower value 0.994 | locus YMR125W, strain sto1, stronger effect = lower value 0.984 | locus YMR129W, stronger effect = lower value 0.995 | locus YMR205C, strain PFK2, stronger effect = lower value 0.976 | locus YMR231W, strain pep5, stronger effect = lower value 0.991 | locus YNL071W, strain lat1, stronger effect = lower value 0.972 | locus YNL183C, strain NPR1, stronger effect = lower value 0.985 | locus YNL209W, strain ssb2, stronger effect = lower value 0.987 | locus YNL248C, strain rpa49, stronger effect = lower value 0.981 | locus YNL322C, strain KRE1 (second series), stronger effect = lower value 0.989 | locus YNR049C, strain mso1, stronger effect = lower value 0.994 | locus YOR001W, strain rrp6, stronger effect = lower value 0.972 | locus YOR070C, strain gyp1, stronger effect = lower value 1 | locus YOR080W, strain dia2, stronger effect = lower value 0.987 | locus YOR083W, strain WHI5, stronger effect = lower value 1 | locus YOR106W, strain vam3, stronger effect = lower value 0.99 | locus YOR231W, strain MKK1, stronger effect = lower value 0.95 | locus YOR265W, strain rbl2, stronger effect = lower value 0.993 | locus YOR270C, strain vph1, stronger effect = lower value 0.793 | locus YOR290C, strain snf2, stronger effect = lower value 1.01 | locus YPL051W, strain arl3, stronger effect = lower value 1.01 | locus YPL078C, strain atp4, stronger effect = lower value 0.975 | locus YPL106C, strain sse1, stronger effect = lower value 0.975 | locus YPL240C, strain hsp82, stronger effect = lower value 0.989 | locus YPL256C, strain CLN2, stronger effect = lower value 0.974

Source: PubChem BioAssay AID1159580 (chemical genetic matrix, 2015)
